From PubChem BioAssay
An excerpt weighted towards active compounds, which were near 31% of everything screened.
CYP2C19 activ – activators of human cytochrome P450 2C19 | activation factor at 5 µM | AID 1025 | recombinant CYP2C19, luciferin-H EGE luminescence; stronger effect = higher value; 0 = fully inhibited enzyme, 1 = untreated enzyme | P33261 | 96,000 tested, under 10 active;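 active = activation factor of at least 2 at 5 µM in the primary screen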;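 note: 0 = wells with 2.5 mM tranylcypromine and 1 = vehicle-only wells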
PLAP act – activators of human placental alkaline phosphatase; P05187; purified PLAP enzyme, luminescent substrate read-out; stronger effect = higher value; activation fold at 20 µM; 96,000 tested, 1.2% active; AID 696; in the data active = activation fold above about 2
CYP2C9 inhib – human CYP2C9 inhibition | P11712 | CYP2C9 Supersomes, luciferin-H conversion, luminescence | inhibition, % at 5 µM | 96,000 tested, 20% active;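 active = blocking of liver enzyme CYP2C9 beyond about 50% at 5 µM, limit read from the data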
Target sequence (P11712 whole entry, looked up): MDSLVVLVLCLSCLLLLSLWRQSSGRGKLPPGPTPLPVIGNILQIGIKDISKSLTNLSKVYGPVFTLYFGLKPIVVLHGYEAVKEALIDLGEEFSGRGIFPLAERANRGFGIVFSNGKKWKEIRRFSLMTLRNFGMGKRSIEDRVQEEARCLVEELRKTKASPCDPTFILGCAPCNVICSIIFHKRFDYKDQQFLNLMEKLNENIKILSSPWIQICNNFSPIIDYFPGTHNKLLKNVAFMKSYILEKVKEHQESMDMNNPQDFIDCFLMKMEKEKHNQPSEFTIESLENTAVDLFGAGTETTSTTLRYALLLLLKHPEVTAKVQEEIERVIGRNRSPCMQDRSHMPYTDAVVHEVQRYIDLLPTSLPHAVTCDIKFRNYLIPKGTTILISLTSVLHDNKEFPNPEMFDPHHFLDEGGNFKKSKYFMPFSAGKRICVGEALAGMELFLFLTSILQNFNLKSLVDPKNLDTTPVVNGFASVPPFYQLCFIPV
CYP2C19 inhib – human CYP2C19 inhibition; AID 778; CYP2C19 Supersomes, luciferin-H EGE luminescence, 30 min; inhibition, % at 5 µM; 96,000 tested, 21% active; P33261;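 active = CYP2C19 inhibition above a set limit at 5 µM in the primary screen, cut at about 50% in these data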;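 note: plate controls were negative control wells for no effect and 2.5 mM tranylcypromine positive control for full effect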
CYP2C9 act – CYP2C9 (human) activation. P11712. recombinant CYP2C9, luciferin-H conversion, luminescence; stronger effect = higher value; factor 1 = untreated enzyme, 0 = blocked. activation factor at 5 µM. 96,000 tested, 1.4% active;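 active = activation factor of 2 or more for CYP2C9 at a 5 µM dose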;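 note: 0 = sulfaphenazole-blocked wells and 1 = vehicle-only wells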
Numbers without * were called inactive; / = no result shown.

SMILES | CYP2C19 activ | PLAP act | CYP2C9 inhib | CYP2C19 inhib | CYP2C9 act
CCC(C)N1C(=O)/C(=C/c2c(NCCCOC(C)C)nc3c(C)cccn3c2=O)SC1=S (stereo not given) | 0.7 | 0.8 | 57* | 33 | 0.4
Cc1cc(C(=O)OCC(=O)Nc2cccc(S(=O)(=O)N3CCOCC3)c2)c(C)o1 | 0.3 | 1.7 | 83* | 73* | 0.2
CCn1c(N)c(C(=O)NCc2ccc3c(c2)OCO3)sc1=S | 0.5 | 0.8 | 63* | 51* | 0.4
CC(C)C(=O)NC(=S)Nc1ccccc1C(F)(F)F | 0.3 | 0.9 | 63* | 73* | 0.4
N#CCc1ccc(C(=O)c2ccccc2F)s1 | 0.7 | 0.9 | 4 | 25 | 1
COc1ccc(NC(=O)CC2Oc3ccc(C)cc3NC2=O)cc1 (stereo not given) | 1 | 0.9 | 5 | -2 | 0.9
O=C(CN1CCC(C(=O)c2ccc(Cl)cc2)CC1)Nc1ccc2c(c1)OCCO2 | 0.7 | 1.8 | 58* | 29 | 0.4
O=C(Nc1ccncc1)c1cccs1 | 0.5 | 0.9 | 52* | 47 | 0.5
CCc1nc2ccccc2n1CC(=O)N1CCN(S(=O)(=O)c2cccc(C(F)(F)F)c2)CC1 | 1 | 1.3 | 2 | -3 | 1
C=CCn1c(=O)c2c(nc3n2CCN3c2cccc(Cl)c2C)n(C)c1=O | 0.9 | 1.1 | 45 | 8 | 0.5
COC(=O)c1cccc(CSc2nnc(-c3ccco3)n2-c2ccccc2)c1 | 0.8 | 1 | 68* | 16 | 0.3
C=CCSc1nnc(-c2cc3c(s2)-c2ccccc2CC3)o1 | 1 | 1.3 | -2 | 4 | 1
COc1cc2c(cc1NC(=O)COC(=O)C1CC(=O)N(Cc3ccco3)C1)oc1ccccc12 (stereo not given) | 0.7 | 1 | 59* | 26 | 0.4
S=C1SCN(Cc2ccccn2)CN1Cc1ccco1 | 0.8 | 1 | 13 | 20 | 0.9
Cc1ccc2[nH]c(=O)c(CN(CCO)Cc3nnnn3CCc3ccccc3)cc2c1 | 0.3 | 1.7 | 50 | 71* | 0.5
CCOc1ccc(-n2c(Cc3cc(=O)[nH]c(=O)[nH]3)nnc2SC(C)C(=O)OC)cc1 (stereo not given) | 1 | 1.5 | -7 | 0 | 1.1
CCOC(=O)c1c(NC(=O)CN2CCOCC2)sc2c1CC(C)(C)OC2 | 0.5 | 1.9 | 74* | 50 | 0.3
COc1ccc(OC)c(NC(=O)C23CCC(C)(C(=O)C2)C3(C)C)c1 (stereo not given) | 0.7 | 1.4 | -130 | 28 | 2.3*
COc1ccc(-c2oc3ncn4nc(Cc5ccccc5)nc4c3c2-c2ccc(OC)cc2)cc1 | 0.8 | 0.8 | 34 | 16 | 0.7
Cc1ccc(C)n1NC(=O)c1ccc(O)cc1 | 1 | 1.6 | 32 | 2 | 0.7
c1ccc(C2(CNc3ccccn3)CCCC2)cc1 | 0.5 | 0.8 | 44 | 55* | 0.6
CCc1c(C)nc2ncnn2c1N1CCC(C(=O)Nc2cccc(C(C)=O)c2)CC1 | 0.5 | 1.5 | 76* | 54* | 0.2
COc1ccc(NC(=O)CCCC(=O)OCC(F)(F)C(F)F)cc1 | 0.6 | 0.9 | 9 | 41 | 0.9
N#Cc1ccc(-c2cccnc2)nc1SCc1ccc(Cl)cc1Cl | 0.8 | 0.9 | 56* | 18 | 0.4
CCOc1ccccc1NC(=O)N1CCC(n2nnc3cc(C)ccc32)CC1 | 0.1 | 1.5 | -22 | 90* | 1.2
SMILES | CYP2C19 activ | PLAP act | CYP2C9 inhib | CYP2C19 inhib | CYP2C9 act
COc1ccc(OCc2nnc(SCC(=O)N3CCCc4ccccc43)n2-c2ccc(C)cc2)cc1 | 0.4 | 1.9 | 87* | 62* | 0.1
COc1cccc(-n2nc(C(=O)Nc3ccc4c(c3)OCO4)c3ccccc3c2=O)c1 | 0.6 | 0.9 | 90* | 42 | 0.1
CCN1CCN(C(c2cccs2)C(C)NS(=O)(=O)c2ccc(Br)cc2)CC1 (stereo not given) | 0 | 1.3 | 9 | 95* | 0.9
Cc1cc(C)n2cc(CSc3nnnn3C)nc2n1 | 1.1 | 1 | -22 | -12 | 1.2
COc1ccc2ccccc2c1C1CC(=O)N2CN(C)CSC2=C1C#N (stereo not given) | 0.9 | 1.1 | 46 | 9 | 0.5
COc1ccc(CC(NC(C)=O)C(=O)NC2CCN(c3c4c(nc5ncnn35)CCC4)CC2)cc1 (stereo not given) | 1 | 1.4 | 5 | 3 | 0.9
